34 molecules from PubChem BioAssay (NCATS) can be followed below.

Molecules are shown by their SMILES. Several values for one entry are separate records, joined by “and”; a condition that tells them apart may be missing. Identical values can stand only once. Records with an inconclusive call do not appear. Entries that show only a call come without a potency. Activity calls are given as the source filed them. The call rests on the fitted dose curve; in most records, active means well fitted curve in the direction sought with a large enough effect; inconclusive means small, poorly fitted or top-dose-only effect, or another doubt; inactive means no such curve, though single readings can be large; an effect the other way counts as inactive or inconclusive.

Test [1] has as its target Tyrosine-protein kinase Yes (Homo sapiens) (UniProt P07947). Kind of test: qHTS for small molecule inhibitors of Yes1 kinase: Primary Screen (AID 686947). Further: nearly all actives have a fitted effect of over 60% in size. Further: potency means the concentration at half of the fitted maximal effect. A digest of the protocol:
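Yes1 (4 nM) preincubated 20 min with compound, then 60 min room-temperature reaction with 0.1 mM ATP and 0.3 mg/mL poly(E4Y) in pH 7.5 Tris, 10 mM MgCl2. ADP measured by ADP-Glo luminescence, normalised to enzyme/no-enzyme controls.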

A short description of test [2]: qHTS for small molecule inhibitors of Yes1 kinase: Counter Assay (AID 686950).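 Further: no kinase present so only ADP-Glo detection of a fixed ADP amount is tested; luminescence from ADP-Glo reporting ADP in a fixed ATP and ADP mixture; series mostly up to about 77 µM.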 In short, it runs like this:
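Enzyme-free detection counter-screen: compounds preincubated 20 min in buffer, then 0.08 mM ATP plus 0.02 mM ADP added for 60 min at room temperature; ADP-Glo luminescence. Buffer 50 mM Tris pH 7.5, 10 mM MgCl2, 150 mM NaCl; normalized to ATP+ADP and ATP-only controls.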
(Quantitative high-throughput screening tests each substance at several concentrations.)

Tyrosine-protein kinase Yes (Homo sapiens), sequence (P07947 whole entry, looked up): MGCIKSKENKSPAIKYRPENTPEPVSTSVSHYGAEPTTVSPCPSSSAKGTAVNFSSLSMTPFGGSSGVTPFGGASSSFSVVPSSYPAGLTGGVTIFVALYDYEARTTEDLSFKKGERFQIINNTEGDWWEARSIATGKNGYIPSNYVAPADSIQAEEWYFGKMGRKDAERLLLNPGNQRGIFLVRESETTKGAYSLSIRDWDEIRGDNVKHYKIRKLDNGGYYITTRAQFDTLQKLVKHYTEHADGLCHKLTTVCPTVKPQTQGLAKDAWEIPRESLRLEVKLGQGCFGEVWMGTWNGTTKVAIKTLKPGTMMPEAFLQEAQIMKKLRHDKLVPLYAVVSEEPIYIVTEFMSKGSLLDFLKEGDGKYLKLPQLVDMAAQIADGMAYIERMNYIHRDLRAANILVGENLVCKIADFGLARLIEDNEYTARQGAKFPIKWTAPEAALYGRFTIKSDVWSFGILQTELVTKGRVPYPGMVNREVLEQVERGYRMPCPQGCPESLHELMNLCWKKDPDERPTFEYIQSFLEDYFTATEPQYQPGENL

In the case of `NC(=O)c1cc(-c2ccc(F)cc2)cc(-c2ccncc2)c1N`, the Potency entry in test [1] is “inactive”. Also, in test [2], the molecule was called inactive.
For the molecule `CCOc1ccc2c(-c3ccnc(Nc4cccc(C(F)(F)F)c4)n3)cnn2n1`, the Potency result in test [1] was “inactive”. Moreover, the result in test [2] was inactive.
For `COc1cccc(C=NNc2ncnc3c2cnn3-c2cccc(OC)c2)c1`, in test [1], the Potency was 7.33 µM (active). Besides, the call in test [2] was inactive.
The matching figures for `CS(=O)(=O)CCNCc1ccc(-c2ccc3ncnc(Nc4ccc(OCc5ccccc5)c(C(F)(F)F)c4)c3c2)o1`: “inactive” and “inactive”.
Consider `CN1CCC(C(=O)Nc2n[nH]c3nc(-c4ccc(O)cc4)c(Br)cc23)CC1`, for which the Potency in test [1] was 36.8 µM (active) and 23.2 µM (active). Also, the call in test [2] was inactive.
On to `Cc1nc(-c2ccccc2)n2nc(NCCCN3CCOCC3)ncc12`, for which the Potency in test [1] was 32.8 µM (active). For the same molecule, in test [2], the call was inactive.
The matching figures for `OCc1ccc(-c2nc(-c3ccc4c(c3)OCO4)c(-c3ccccn3)[nH]2)cc1`: “inactive” and “inactive”.
The matching figures for `NC(=O)c1cc(-c2ccncc2)cc(-c2ccccc2)c1N`: 0.519 µM (active) and “inactive”.
For `CC(C)(CO)CNC(=O)c1ccc2[nH]c(O)c(N=Nc3ccc(S(N)(=O)=O)cc3)c2c1` the same measures were 2.32 µM (active) and “inactive”.
Consider `NS(=O)(=O)c1cccc(Nc2cc(-c3ccc(F)cc3)[nH]n2)c1`, for which, in test [1], the Potency was 3.68 µM (active). In addition, the outcome in test [2] was inactive.
The matching figures for `Fc1cccc(COc2ccc(Nc3ncncc3C#Cc3ccccc3)cc2Cl)c1`: “inactive” and “inactive”.
The matching figures for `NC(=O)c1sc(-n2cnc3cc(C(F)(F)F)ccc32)cc1OCc1ccccc1Br`: “inactive” and “inactive”.
For the molecule `COc1cccc(-n2ncc3c(NN=Cc4ccncc4)ncnc32)c1`, in test [1], the Potency is 0.0923 µM (active). The call in test [2] was inactive.
For `CCn1cc(-c2ccnc3[nH]ccc23)c(-c2cccc(NC(=O)Nc3ccc(OCc4ccccc4)cc3)c2)n1` the same measures were 9.23 µM (active) and “inactive”.
The matching figures for `CCS(=O)(=O)c1ccc(OC)c(Nc2ncc(-c3cccc(C(C)=O)c3)o2)c1`: 0.292 µM (active) and “inactive”.
`COC(=O)Nc1nc2ccc(S(=O)(=O)c3ccc(NC(=O)Nc4cc(C(F)(F)F)ccc4F)cc3)cc2[nH]1`: the Potency entry in test [1] is “inactive”. The outcome in test [2] was inactive.
Consider `CC(Oc1cc(-n2cnc3ccc(OCC4CCN(C)CC4)cc32)sc1C(N)=O)c1ccccc1Cl` (stereo not drawn), for which the Potency in test [1] is 1.64 µM (active). Further, the molecule was classed as inactive in test [2].
On to `CCn1c(-c2nonc2N)nc2c(C#CC(C)(C)O)ncc(OCC3CCCN3)c21` (stereo not drawn), for which the Potency in test [1] was 26 µM (active). Further, the molecule was called inactive in test [2].
The matching figures for `CC(C)c1ccc(Nc2nccc(-c3cnn4ncccc34)n2)cc1`: 26 µM (active) and “inactive”.
For `COc1cc(Nc2ncc3c(C)nc(-c4cccc(C(F)(F)F)c4)n3n2)cc(OC)c1OC` the same measures were 0.582 µM (active) and “inactive”.
For the molecule `c1ccc(-c2[nH]ncc2-c2ccnc(-c3ccc(OCCn4ccnc4)cc3)c2)nc1`, in test [1], the Potency was 4.63 µM (active). Also, the result in test [2] was inactive.
For `COC(=O)Nc1nc2ccc(Sc3ccc(NC(=O)Nc4cc(C(F)(F)F)ccc4F)cc3)cc2[nH]1` the same measures were “inactive” and “inactive”.
Consider `Cc1ccc2c(-c3ccnc(Nc4cccc(C(F)(F)F)c4)n3)c(-c3ccccc3)nn2n1`, for which the Potency in test [1] was 0.146 µM (active). Moreover, the call in test [2] was inactive.
The matching figures for `CCS(=O)(=O)c1ccc(OC)c(Nc2ncc(-c3cccc(-c4ccccc4F)c3)o2)c1`: 0.463 µM (active) and “inactive”.
Regarding `COc1cc2ncn(-c3cc(OC(C)c4ccccc4Cl)c(C(N)=O)s3)c2cc1OC` (stereo not drawn), in test [1], the Potency is 2.92 µM (active) and 733 nM (active). The call in test [2] was inactive.
On to `Cc1nnc(-c2ccc(C)c(-c3ccc(C(=O)NCc4ccc(Cl)cc4)cc3)c2)o1`, for which the Potency entry in test [1] is “inactive”. The result in test [2] was inactive.
Turning to `NS(=O)(=O)c1ccc(-c2ccc3c(NC(=O)C4CC4)n[nH]c3c2)cc1`, the Potency in test [1] was 1.84 µM (active). Further, the call in test [2] was inactive.
For `CC1(C)CC(n2cnc(-c3ccc(F)cc3)c2-c2ccnc(N)n2)CC(C)(C)N1` the same measures were 5.19 µM (active) and “inactive”.
The matching figures for `COc1cccc(-n2ncc3c(NN=Cc4ccc(C(=O)NCCN(C)C)cc4)ncnc32)c1`: 0.0207 µM (active) and “inactive”.
The matching figures for `COc1cc(Nc2nccc(Nc3ccc4c(C)[nH]nc4c3)n2)cc(OC)c1OC`: 0.0923 µM (active) and “inactive”.
Turning to `Nc1ncnc2occ(-c3ccc(NC(=O)Nc4cc(C(F)(F)F)cc(C(F)(F)F)c4)cc3)c12`, the Potency in test [1] was 3.68 µM (active). Besides, the result in test [2] was inactive.
For `CS(=O)(=O)CCNCc1ccc(-c2ccc3ncnc(Nc4ccc(OCc5cccc(F)c5)c(C(F)(F)F)c4)c3c2)o1` the same measures were “inactive” and “inactive”.
For `N#Cc1c(NC(=O)c2ccccc2F)sc2c1CCCC2` the same measures were “inactive” and “inactive”.
`COc1ccc(-c2ccc3c(NC(=O)C4CC4)n[nH]c3n2)cc1`: in test [1], the Potency was 6.54 µM (active). Moreover, the outcome in test [2] was inactive.
